Source: PubChem BioAssay (EPA / NIEHS)
Records with an inconclusive call do not appear. Activity calls are given as the source filed them. How the source made its calls: active means hit-call score of the fitted dose curve at least 0.9, where 1 is the maximum; inconclusive means response in the unintended direction; inactive means score below 0.9.

What was measured:
[1] = CCTE_Simmons_CellTiterGLO_HEK293T: Viability Assessment in CCTE's Assays for Thyroperoxidase (TPO) Inhibition, Simmons Lab (AID 2283665)
Outline: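 Luminescent ATP readout (CellTiter-Glo, 20 min at room temperature) after 24 hr exposure of HEK293T cells to 5 nM–87.5 uM final compound; signal loss relative to DMSO vehicle indicated cytotoxicity; dichlone titrated as positive control.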

[2] = tested on: Thyroperoxidase (TPO), gene 445522; assay: CCTE_Simmons_GUA_TPO: CCTE's Guaiacol Assay for Thyroperoxidase (TPO) Inhibition, Simmons Lab (AID 2283750)
Outline: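 Porcine thyroid microsomes (25 ug) in 200mM potassium phosphate, preincubated 30 s at 37C with compound (8 concentrations, 5 nM–87.5 uM) and 35mM guaiacol; 1mM H2O2 starts reaction. Absorbance change at 450nm over first 80 s; loss of signal versus DMSO, three replicates.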

[3] = biological target: Luciferin 4-monooxygenase (Photinus pyralis) (UniProt P08659); assay: CCTE_Simmons_QuantiLum_inhib_2: CCTE's Firefly Luciferase Inhibition Assay, Simmons Lab (AID 2283767)
Outline: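 Cell-free QuantiLum luciferase, 5 ng/well; compounds 5 nM–87.5 uM final, 8 conc, 0.5% DMSO; 30 min, 37C, dark. Detection reagent (150 uM D-luciferin, 147 uM dATP, CoA, DTT, pH 7.8 final) injected per well, kinetic luminescence. Triplicate biological replicates.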

[4] = biological target: chimpanzee Androgen Receptor (AR), AR (gene 747460) (UniProt O97775); assay: NVS_NR_cAR: NovaScreen (NVS) Nuclear Receptor Binding Assay for chimpanzee Androgen Receptor (AR) (AID 2283346);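 further: radioligand displacement from AR measured by scintillation counting in a cell-free assay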
Outline: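 Cell-free radioligand displacement using receptor protein extracted from Sf9/Sf21 cells; bound radioligand measured by scintillation counting 72 hours after chemical dosing. Loss of signal versus DMSO baseline indicates binding; primary screen single-concentration in duplicate at 25 uM, actives followed in concentration series.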

[5] = tested on: zebrafish Androgen Receptor (AR), gene 100005148; assay: ATG_zfAR_XSP1: Attagene TRANS-FACTORIAL Multi-Species (XSP1) HepG2 Assay for zebrafish Androgen Receptor (AR) (AID 2283771)
Outline: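 Gain-of-signal versus DMSO was measured as reporter transcripts quantified by RT-PCR, fluorescent labelling and capillary electrophoresis after 24 h chemical exposure. The cells were HepG2 expressing a chimeric zebrafish AR-GAL4, co-stimulated with 3 nM 6-alpha-fluorotestosterone.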

[6] = tested on: zebrafish Estrogen Receptor (ESR2B), gene 317733; assay: ATG_zfER2b_XSP1: Attagene TRANS-FACTORIAL Multi-Species (XSP1) HepG2 Assay for zebrafish Estrogen Receptor (ESR2B) (AID 2283773)
Outline: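 Human hepatoma HepG2, transiently transfected with multi-reporter units; exogenous zebrafish ESR2B-Gal4 activity measured. Exposure 24 h alongside 3 nM 6-alpha-fluorotestosterone to partly stimulate AR.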

[7] = biological target: chicken Estrogen Receptor (ESR1), ESR1 (gene 396099) (UniProt P06212); assay: ATG_chERa_XSP1: Attagene TRANS-FACTORIAL Multi-Species (XSP1) HepG2 Assay for chicken Estrogen Receptor (ESR1) (AID 2283779)
Outline: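 Gain-of-signal reporter transcription, relative to DMSO, was scored in transiently transfected HepG2 cells after a 24 h dose. Fluorescence intensity of amplified, digested reporter cDNA fragments served as the endpoint.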

[8] = tested on: turtle Estrogen Receptor (ESR1), gene 101933533; assay: ATG_trERa_XSP1: Attagene TRANS-FACTORIAL Multi-Species (XSP1) HepG2 Assay for turtle Estrogen Receptor (ESR1) (AID 2283781)
Outline: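 Cell-based chimeric NR-Gal4 transactivation; HepG2; 24 h dosing; mRNA reporter detected by RT-PCR and capillary electrophoresis fluorescence.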

[9] = ATG_M_06_XSP1: Attagene TRANS-FACTORIAL Multi-Species (XSP1) HepG2 Assay for M06 Transcription Factor (Internal Marker) (AID 2283790)
Outline: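 This background-control readout tracks M06 reporter mRNA, measured by RT-PCR and capillary electrophoresis. HepG2 cells transiently carrying the GAL4-UAS reporter panel were dosed for 24 h with 3 nM 6-alpha-fluorotestosterone added for partial AR stimulation; increases were scored relative to DMSO.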

[10] = ATG_M_61_XSP1: Attagene TRANS-FACTORIAL Multi-Species (XSP1) HepG2 Assay for M61 Transcription Factor (Internal Marker) (AID 2283797)
Outline: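 Background-control readout: reporter transcripts measured by RT-PCR and capillary electrophoresis 24 h after dosing transiently transfected HepG2 multi-reporter cells, with 3 nM 6-alpha-fluorotestosterone present. Fitted in the positive direction relative to DMSO.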

[11] = biological target: Nuclear receptor subfamily 1 group I member 2 (Mus musculus) (UniProt O54915); assay: ATG_mPXR_XSP1: Attagene TRANS-FACTORIAL Multi-Species (XSP1) HepG2 Assay for mouse Pregnane X Receptor (PXR) (AID 2283803)
Outline: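 Transiently transfected HepG2 cells expressing a receptor-Gal4 chimera drive a GAL4-UAS reporter; 3 nM 6-alpha-fluorotestosterone included. Reporter mRNA read 24 h post-dose by RT-PCR and capillary electrophoresis; gain of signal relative to DMSO.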

[12] = biological target: zebrafish Thyroid Hormone Receptor alpha (TRa), thraa (gene 30670) (UniProt Q98867); assay: ATG_zfTRa_XSP1: Attagene TRANS-FACTORIAL Multi-Species (XSP1) HepG2 Assay for zebrafish Thyroid Hormone Receptor alpha (TRa) (AID 2283807)
Outline: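 Reporter transcripts driven by a chimeric zebrafish TRa–Gal4 protein were measured by RT-PCR with fluorescent labelling and capillary electrophoresis. These came from transiently transfected HepG2 cells after 24 h chemical exposure, with 3 nM 6-alpha-fluorotestosterone added; baseline was DMSO.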

[13] = ATG_XTT_Cytotoxicity_XSP1: Cytotoxicity Assessment in the Attagene TRANS-FACTORIAL Multi-Species (XSP1) HepG2 Assay (AID 2283810)
Outline: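 XTT viability readout taken at 24 hours post-dosing in HepG2 liver cells co-treated with 3 nM 6-alpha-fluorotestosterone. Signal loss relative to DMSO controls reflects cytotoxicity.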

[14] = ATG_M_06_XSP2: Attagene TRANS-FACTORIAL Multi-Species (XSP2) HepG2 Assay for M06 Transcription Factor (Internal Marker) (AID 2283811);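 further: hits are increases in signal above the DMSO baseline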
Outline: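 Cells of the human liver line HepG2 carried transfected reporter transcription units and were treated for 24 h. Induced reporter transcripts were detected by fluorescence after RT-PCR and capillary electrophoresis, with activity fitted in the gain direction against DMSO.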

[15] = biological target: GAL4 Transcription Factor (Internal Marker), GAL4 (gene 855828) (UniProt P04386); assay: ATG_GAL4_XSP2: Attagene TRANS-FACTORIAL Multi-Species (XSP2) HepG2 Assay for GAL4 Transcription Factor (Internal Marker) (AID 2283814);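 further: GAL4 reporter mRNA background control in MRTU transfected cells not a receptor target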
Outline: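 Background-control readout: gain-of-signal fitted against DMSO. After 24 h exposure of transfected HepG2 (MRTU, GAL4-UAS reporters; 3 nM 6-alpha-fluorotestosterone, 1.5 nM norgestrel present), transcripts quantified by RT-PCR and capillary electrophoresis fluorescence.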

[16] = biological target: chicken Estrogen Receptor (ERa), ESR1 (gene 396099) (UniProt P06212); assay: ATG_chERa_XSP2: Attagene TRANS-FACTORIAL Multi-Species (XSP2) HepG2 Assay for chicken Estrogen Receptor (ERa) (AID 2283817);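 further: actives raise reporter signal above DMSO so AC50 reflects ER activation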
Outline: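 Exogenous chicken ERa-Gal4 chimera activity was assessed in transfected human liver HepG2 cells after 24 h of treatment. Induced reporter mRNA was quantified fluorescently by capillary electrophoresis, with DMSO as baseline.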

[17] = ATG_M_19_XSP2: Attagene TRANS-FACTORIAL Multi-Species (XSP2) HepG2 Assay for M32 Transcription Factor (Internal Marker) (AID 2283822)
Outline: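 Internal background marker in a multi-species nuclear receptor TRANS panel: transfected HepG2 cells exposed 24 h, with 3 nM 6-alpha-fluorotestosterone and 1.5 nM norgestrel present. Readout is RT-PCR of reporter transcripts resolved by capillary electrophoresis, gain-of-signal versus DMSO.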

[18] = tested on: zebrafish Estrogen Receptor (ER2b), gene 317733; assay: ATG_zfER2b_XSP2: Attagene TRANS-FACTORIAL Multi-Species (XSP2) HepG2 Assay for zebrafish Estrogen Receptor (ER2b) (AID 2283823);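 further: fitted upward as reporter gain over DMSO so potency reflects activation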
Outline: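 HepG2 human liver cells transiently transfected with multiplexed GAL4-UAS reporter units expressing chimeric NR-Gal4 proteins; compounds dosed for 24 h. Reporter mRNA quantified by RT-PCR, 6-FAM labelling and capillary electrophoresis; gain-of-signal fitted against DMSO baseline.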

[19] = biological target: Peroxisome proliferator-activated receptor gamma (Homo sapiens) (UniProt P37231); assay: ATG_hPPARg_XSP2: Attagene TRANS-FACTORIAL Multi-Species (XSP2) HepG2 Assay for human Peroxisome Proliferator-activated Receptor gamma (PPARg) (AID 2283829);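 further: actives raise reporter mRNA above DMSO so AC50 reflects PPARg activation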
Outline: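 Reporter transcripts were measured by RT-PCR, fluorescent labeling, HpaI digestion and capillary electrophoresis, relative to DMSO, 24 h post-dosing. Transiently transfected HepG2 expressed NR-Gal4 chimeras regulating GAL4-UAS reporters; medium contained 3 nM 6-alpha-fluorotestosterone plus 1.5 nM norgestrel.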

[20] = biological target: mouse Peroxisome Proliferator-activated Receptor gamma (PPARg), Pparg (gene 19016) (UniProt P37238); assay: ATG_mPPARg_XSP2: Attagene TRANS-FACTORIAL Multi-Species (XSP2) HepG2 Assay for mouse Peroxisome Proliferator-activated Receptor gamma (PPARg) (AID 2283830);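 further: hits are gains in reporter mRNA above DMSO so AC50 marks activation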
Outline: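 Multiplexed TRANS reporter readout: after 24 h chemical exposure of transfected HepG2 cells (with 3 nM 6-alpha-fluorotestosterone, 1.5 nM norgestrel present), RNA reverse-transcribed, amplified, 6-FAM-labelled and resolved by capillary electrophoresis; mouse PPARg-Gal4 induction scored against DMSO.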

GAL4 Transcription Factor (Internal Marker), GAL4 (gene 855828), sequence (P04386 whole entry, looked up, the tested form may be a part): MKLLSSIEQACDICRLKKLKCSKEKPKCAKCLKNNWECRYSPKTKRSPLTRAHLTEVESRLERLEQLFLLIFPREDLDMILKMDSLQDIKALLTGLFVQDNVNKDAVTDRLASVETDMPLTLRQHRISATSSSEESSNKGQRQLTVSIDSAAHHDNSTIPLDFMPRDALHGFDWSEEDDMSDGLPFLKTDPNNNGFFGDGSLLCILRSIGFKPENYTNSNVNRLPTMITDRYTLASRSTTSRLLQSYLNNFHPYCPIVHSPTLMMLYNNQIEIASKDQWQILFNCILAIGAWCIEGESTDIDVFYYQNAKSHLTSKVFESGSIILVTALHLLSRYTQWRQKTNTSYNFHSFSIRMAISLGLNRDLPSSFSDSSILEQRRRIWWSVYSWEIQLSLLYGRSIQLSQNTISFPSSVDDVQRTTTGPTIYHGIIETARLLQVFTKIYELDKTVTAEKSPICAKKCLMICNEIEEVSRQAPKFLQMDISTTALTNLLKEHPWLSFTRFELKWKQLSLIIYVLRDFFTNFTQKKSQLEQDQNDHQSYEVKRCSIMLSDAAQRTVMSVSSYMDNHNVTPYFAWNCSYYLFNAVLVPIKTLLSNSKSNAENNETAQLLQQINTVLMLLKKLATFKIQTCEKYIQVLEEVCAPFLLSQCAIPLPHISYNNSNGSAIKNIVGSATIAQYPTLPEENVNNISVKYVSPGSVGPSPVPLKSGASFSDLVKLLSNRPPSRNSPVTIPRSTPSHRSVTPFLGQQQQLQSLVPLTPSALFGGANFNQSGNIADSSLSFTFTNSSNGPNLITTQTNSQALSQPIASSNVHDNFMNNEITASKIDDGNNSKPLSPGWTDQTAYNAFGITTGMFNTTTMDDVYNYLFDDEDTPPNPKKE
mouse Peroxisome Proliferator-activated Receptor gamma (PPARg), Pparg (gene 19016), sequence (P37238 whole entry, looked up, the tested form may be a part): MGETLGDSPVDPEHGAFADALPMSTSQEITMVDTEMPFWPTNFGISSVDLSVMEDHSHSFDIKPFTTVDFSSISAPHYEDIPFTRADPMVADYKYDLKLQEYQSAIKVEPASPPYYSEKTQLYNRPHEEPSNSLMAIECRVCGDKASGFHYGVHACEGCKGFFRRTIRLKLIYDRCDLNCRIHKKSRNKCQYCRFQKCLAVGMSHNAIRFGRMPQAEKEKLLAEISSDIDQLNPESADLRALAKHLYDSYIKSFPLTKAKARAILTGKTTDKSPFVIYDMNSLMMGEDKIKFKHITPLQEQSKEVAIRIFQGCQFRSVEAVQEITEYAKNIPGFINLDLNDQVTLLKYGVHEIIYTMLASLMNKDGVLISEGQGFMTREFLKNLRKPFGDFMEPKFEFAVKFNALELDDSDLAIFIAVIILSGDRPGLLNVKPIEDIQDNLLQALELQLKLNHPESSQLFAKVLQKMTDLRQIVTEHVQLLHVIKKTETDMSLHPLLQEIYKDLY
Luciferin 4-monooxygenase (Photinus pyralis), sequence (P08659 whole entry, looked up): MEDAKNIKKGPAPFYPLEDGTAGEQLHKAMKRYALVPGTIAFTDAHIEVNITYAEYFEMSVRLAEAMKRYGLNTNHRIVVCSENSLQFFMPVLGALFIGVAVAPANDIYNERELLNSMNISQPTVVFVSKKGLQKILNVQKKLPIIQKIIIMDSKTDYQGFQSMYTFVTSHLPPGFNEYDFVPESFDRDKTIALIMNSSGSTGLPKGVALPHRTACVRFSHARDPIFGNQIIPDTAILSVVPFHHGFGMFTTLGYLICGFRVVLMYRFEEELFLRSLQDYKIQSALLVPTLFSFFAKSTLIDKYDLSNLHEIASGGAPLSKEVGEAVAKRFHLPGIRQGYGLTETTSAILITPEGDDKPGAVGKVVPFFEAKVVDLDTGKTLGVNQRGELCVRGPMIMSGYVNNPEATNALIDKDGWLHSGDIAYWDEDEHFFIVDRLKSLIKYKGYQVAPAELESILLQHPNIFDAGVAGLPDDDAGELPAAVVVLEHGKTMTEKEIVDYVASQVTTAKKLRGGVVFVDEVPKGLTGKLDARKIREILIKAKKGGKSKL
Nuclear receptor subfamily 1 group I member 2 (Mus musculus), sequence (O54915 whole entry, looked up, the tested form may be a part): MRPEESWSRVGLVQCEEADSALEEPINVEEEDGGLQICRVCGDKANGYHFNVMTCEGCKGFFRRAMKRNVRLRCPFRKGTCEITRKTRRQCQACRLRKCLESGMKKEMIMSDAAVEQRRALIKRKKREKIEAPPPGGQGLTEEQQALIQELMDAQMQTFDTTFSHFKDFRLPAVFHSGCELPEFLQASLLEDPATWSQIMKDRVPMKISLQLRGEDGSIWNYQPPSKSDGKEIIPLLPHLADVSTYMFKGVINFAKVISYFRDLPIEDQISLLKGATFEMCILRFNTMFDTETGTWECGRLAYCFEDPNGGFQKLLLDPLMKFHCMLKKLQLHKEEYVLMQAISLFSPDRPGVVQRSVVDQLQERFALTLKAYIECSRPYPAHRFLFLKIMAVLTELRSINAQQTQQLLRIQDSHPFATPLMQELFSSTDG
chimpanzee Androgen Receptor (AR), AR (gene 747460), sequence (O97775 whole entry, looked up): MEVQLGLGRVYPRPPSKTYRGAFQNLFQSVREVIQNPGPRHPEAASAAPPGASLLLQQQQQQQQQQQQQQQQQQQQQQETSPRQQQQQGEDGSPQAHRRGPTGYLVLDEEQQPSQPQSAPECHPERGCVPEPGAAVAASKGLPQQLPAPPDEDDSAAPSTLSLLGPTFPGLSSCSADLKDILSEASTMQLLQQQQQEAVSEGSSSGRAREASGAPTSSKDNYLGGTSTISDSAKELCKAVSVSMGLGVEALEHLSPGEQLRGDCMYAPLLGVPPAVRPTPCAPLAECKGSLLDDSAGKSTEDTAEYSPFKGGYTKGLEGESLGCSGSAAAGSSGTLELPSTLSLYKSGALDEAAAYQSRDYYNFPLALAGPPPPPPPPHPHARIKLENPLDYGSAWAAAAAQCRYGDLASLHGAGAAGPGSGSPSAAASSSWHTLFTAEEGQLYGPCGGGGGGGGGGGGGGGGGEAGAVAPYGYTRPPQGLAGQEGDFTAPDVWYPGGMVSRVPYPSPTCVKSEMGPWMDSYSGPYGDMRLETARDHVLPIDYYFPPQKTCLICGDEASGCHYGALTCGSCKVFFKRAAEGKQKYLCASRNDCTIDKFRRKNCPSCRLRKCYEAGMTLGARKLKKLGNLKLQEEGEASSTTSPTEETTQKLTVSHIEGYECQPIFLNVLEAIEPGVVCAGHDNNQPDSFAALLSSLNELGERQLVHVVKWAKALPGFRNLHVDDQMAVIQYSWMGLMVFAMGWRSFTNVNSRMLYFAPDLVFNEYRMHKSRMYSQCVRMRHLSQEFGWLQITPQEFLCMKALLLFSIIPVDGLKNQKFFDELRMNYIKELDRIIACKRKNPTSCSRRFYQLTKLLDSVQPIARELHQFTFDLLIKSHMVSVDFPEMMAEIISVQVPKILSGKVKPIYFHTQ
zebrafish Thyroid Hormone Receptor alpha (TRa), thraa (gene 30670), sequence (Q98867 whole entry, looked up, the tested form may be a part): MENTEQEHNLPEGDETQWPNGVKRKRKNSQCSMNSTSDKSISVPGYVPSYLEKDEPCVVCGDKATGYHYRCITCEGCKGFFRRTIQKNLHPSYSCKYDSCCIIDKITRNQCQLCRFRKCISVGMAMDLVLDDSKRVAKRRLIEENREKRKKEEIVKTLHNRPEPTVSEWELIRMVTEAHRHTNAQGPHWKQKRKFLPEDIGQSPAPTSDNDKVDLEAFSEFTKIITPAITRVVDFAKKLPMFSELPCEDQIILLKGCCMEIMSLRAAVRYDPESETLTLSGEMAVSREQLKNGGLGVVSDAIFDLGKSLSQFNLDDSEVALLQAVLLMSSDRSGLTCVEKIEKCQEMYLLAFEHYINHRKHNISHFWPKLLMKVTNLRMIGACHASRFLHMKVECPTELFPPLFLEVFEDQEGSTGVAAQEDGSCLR
chicken Estrogen Receptor (ERa), ESR1 (gene 396099), sequence (P06212 whole entry, looked up, the tested form may be a part): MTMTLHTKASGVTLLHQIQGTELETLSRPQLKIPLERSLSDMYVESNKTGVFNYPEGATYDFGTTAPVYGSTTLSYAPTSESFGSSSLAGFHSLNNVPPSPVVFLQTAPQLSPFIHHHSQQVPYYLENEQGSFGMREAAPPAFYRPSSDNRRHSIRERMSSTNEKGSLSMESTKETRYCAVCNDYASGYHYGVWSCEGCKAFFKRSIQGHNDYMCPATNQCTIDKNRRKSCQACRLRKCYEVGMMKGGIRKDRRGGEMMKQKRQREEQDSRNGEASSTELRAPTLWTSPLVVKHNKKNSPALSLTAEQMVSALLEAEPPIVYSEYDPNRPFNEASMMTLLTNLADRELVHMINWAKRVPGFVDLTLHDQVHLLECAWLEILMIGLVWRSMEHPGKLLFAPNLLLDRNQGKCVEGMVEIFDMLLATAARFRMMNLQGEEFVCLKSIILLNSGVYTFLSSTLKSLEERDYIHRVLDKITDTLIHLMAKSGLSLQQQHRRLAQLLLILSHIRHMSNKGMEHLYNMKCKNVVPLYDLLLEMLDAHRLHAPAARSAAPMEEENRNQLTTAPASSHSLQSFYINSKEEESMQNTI
chicken Estrogen Receptor (ESR1), ESR1 (gene 396099), sequence (P06212 whole entry, looked up, the tested form may be a part): as above

SMILES	outcome [1]	AC50 [2]	outcome [3]	outcome [4]	AC50 [5]	AC50 [6]	AC50 [7]	outcome [8]	outcome [9]	outcome [10]	AC50 [11]	AC50 [12]	outcome [13]	outcome [14]	outcome [15]	outcome [16]	outcome [17]	AC50 [18]	AC50 [19]	AC50 [20]
Nc1ccccc1	inactive	9.69 µM (active)	inactive																	
CC(=O)c1cc2c(cc1C)C(C)(C)C(C)CC2(C)C (stereo not given)				inactive	64.4 µM (active)	25.5 µM (active)	59.7 µM (active)	inactive	inactive	inactive	1 µM (active)	145 µM (active)	inactive	inactive	inactive	inactive	inactive	26.7 µM (active)	41.9 µM (active)	49.4 µM (active)
